High-throughput results: PubChem, several laboratories
Sampled rows, rich in hits. Any-hit rate of the full collection: about 1.1%.
PrPC TRFRET: inhibitors of human cell surface prion protein PrPC, primary screen, cell-based, TR-FRET; Major prion protein (Homo sapiens), P04156; TR-FRET read-out; inhibition, % at 13.8 µM; 370,000 tested, 0.43% active; AID 720596, 2013; in the data active means inhibition above about 24%; further: 0% = median of the test wells and 100% = reference compound wells
DUSP3 inh: VHR1 phosphatase inhibitors, primary screen, biochemical, absorbance, uHTS | 290,000 tested, 0.52% active | recombinant VHR phosphatase, pNPP absorbance | Dual specificity protein phosphatase 3 (Homo sapiens), P51452 | inhibition, % at 13.3 µM | AID 1654, 2009; in the data active means inhibition above about 50%
Target sequence (P51452 whole entry, looked up): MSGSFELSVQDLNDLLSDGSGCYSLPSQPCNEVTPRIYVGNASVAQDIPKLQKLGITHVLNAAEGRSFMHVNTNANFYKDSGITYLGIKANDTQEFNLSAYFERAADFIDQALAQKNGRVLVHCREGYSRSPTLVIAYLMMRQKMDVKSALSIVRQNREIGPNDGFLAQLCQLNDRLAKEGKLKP
BJeLR lethal: MLPCN primary cell-based screen for lethality selective to Ras in HRASV12 cells. inhibition, % (concentration not given with the values). 300,000 tested, 0.17% active. AID 1554, 2009. BJeLR (HRASV12) viability, CellTiter-Glo ATP luminescence, 48 h; in the data active means inhibition above about 50%
3CLpro inhibitor: SARS-CoV 3CLpro protease inhibitors, primary screen, biochemical, quenched FRET; Replicase polyprotein 1ab (Severe acute respiratory syndrome coronavirus), P0C6X7; recombinant SARS-CoV 3CLpro, quenched FRET peptide cleavage; inhibition, % at 6 µM; 290,000 tested, 0.14% active; AID 1706, 2009; in the data active means inhibition above about 12%
* = called active by the depositor; . = not tested or not shown.

SMILES | PrPC TRFRET | DUSP3 inh | BJeLR lethal | 3CLpro inhibitor
Cc1ccccc1CN1C(=O)CN(S(C)(=O)=O)CC1(C)C(=O)Nc1c(C)cccc1C (stereo unspecified) | -7 | . | . | .
CC1(C)O[C@@H]2[C@H](O1)[C@@H](CO)O[C@H]2n1ccc(=O)[nH]c1=O | -1 | . | . | .
Cc1ccc(N2CC(C(=O)NC(C)CCc3ccccc3)CC2=O)cc1 (stereo unspecified) | -8 | 53* | 4 | -3
COc1cc(C2NC(=O)NC(c3ccccc3)=C2C(C)=O)ccc1OCC#N (stereo unspecified) | 8 | -12 | 6 | 0
O=C(CC(=O)OCc1ccccc1)OCc1ccccc1 | 8 | . | . | .
CCS(=O)(=O)N1Cc2ccccc2CC1C(=O)NC(C)C12CC3CC(CC(C3)C1)C2 (stereo unspecified) | 31* | 2 | -2 | -5
CCOc1ccc(CCNC(=O)c2cc([N+](=O)[O-])ccc2N2CCOCC2)cc1OCC | -8 | 50* | -2 | -6
Cc1ccc(C(=O)NCCN(C)C)c(C)c1 | 0 | -8 | -14 | 2
CCOC(=O)C1=CCC(c2ccccc2)N(S(C)(=O)=O)C1 (stereo unspecified) | 6 | . | . | .
C[C@H]1COc2cccc(N3CCCC3)c2S(=O)(=O)N1 | 4 | . | . | .
O=C(NCCCN1CCCCC1)c1ccc(CS(=O)c2ccc(Cl)cc2)o1 (stereo unspecified) | -4 | 73 | -15 | 1
Cc1noc(C)c1NC(=O)Nc1cccc2c1O[C@H](CN(C)C(=O)Nc1ccc3c(c1)OCO3)[C@@H](C)CN([C@H](C)CO)C2=O | -6 | . | . | .
Cc1ccc(C(=O)CCC(=O)OCC(=O)N(CC(C)C)c2c(N)n(Cc3ccccc3)c(=O)[nH]c2=O)cc1 | 4 | . | -6 | .
CC(C)N1CC(C(=O)Nc2cccc([N+](=O)[O-])c2)CC1=O (stereo unspecified) | -7 | 56* | 3 | 2
Nc1nc(SCC(=O)N2CCCc3ccccc32)n(-c2ccccc2)n1 | 12 | 50* | 14 | -4
CCCCC[C@@H]1[C@H]2[C@H]3C(=O)N(c4ccccc4)C(=O)[C@H]3CC(=O)[C@H]2[C@H](c2ccccc2)N1S(=O)(=O)c1ccc(C)cc1 | 1 | . | . | .
Cc1cc(C)c2c(CCl)cc(=O)oc2c1 | 0 | -4 | 56* | 0
CCN(CC)S(=O)(=O)c1ccc(NC(=O)COc2c(OC)cccc2OC)cc1 | -6 | 56* | 2 | 3
O=C(OCC(O)C(O)C(O)C(SCc1ccccc1)SCc1ccccc1)c1ccccc1 (stereo unspecified) | 12 | . | . | .
CN(C(=O)c1ccccc1Cl)c1ccccc1C(=O)NCc1ccccc1 | 3 | 53* | -2 | -6
C/C(=N/OC(=O)c1ccc(C)cc1)c1cccs1 | 2 | -4 | 5 | 1
CSc1ccccc1C(=O)NCCCn1ccnc1 | 0 | 54* | 17 | 2
CCn1nc(C)c(CN2CCC(Oc3ccc(C(=O)N4CCCC4)cc3)CC2)c1C | 4 | 57* | 12 | -2
CCCCc1cc(=O)oc2c(CN(CC)CC)c(O)c(Cl)cc12 | -3 | 52* | -11 | 1
CCCc1cc(=O)oc2c(C)c(OCC(=O)NC3CC(C)(C)NC(C)(C)C3)ccc12 | -4 | 50* | 9 | -5
SMILES | PrPC TRFRET | DUSP3 inh | BJeLR lethal | 3CLpro inhibitor
COc1ccc(C(=O)NNC(=O)CSc2ccccc2)cc1 | 4 | 17 | 6 | 3
Cc1nc(S(=O)(=O)c2ccc(Cl)cc2)c(N(C)C)o1 | 0 | 53* | -3 | -8
Cn1ccc2c(N3CCCCCCC3)cc3c(c21)C1CCC3O1 (stereo unspecified) | -2 | . | . | .
CCS(=O)(=O)N1Cc2ccccc2CC1C(=O)NCC12CC3CC(CC(C3)C1)C2 (stereo unspecified) | 1 | 20 | 10 | 0
Cc1ccc(CN2C(=O)CSCC2(C)C(=O)Nc2c(C)cccc2C)cc1 (stereo unspecified) | 5 | . | . | .
CCCCCCSc1nsc(NC(=O)CC(C)C)n1 | 16 | -17 | -2 | 2
CCOC(=O)c1c(CSC(=N)N)n(C)c2cc(Br)c(OC(C)=O)cc12 | 9 | 39 | -1 | -2
CC1CCC(N2CCN(c3ccc([N+](=O)[O-])cc3)CC2)CC1 (stereo unspecified) | -13 | 9 | -2 | 2
CC(/C=N/NC(=O)c1cccs1)=C\c1ccco1 | -3 | 51* | -1 | 3
Cc1cccc(/C=N/NC(=O)c2ccncc2)n1 | -5 | 23 | -1 | -3
O=C(COC(=O)CCC1CCCC1)Nc1ccc(F)cc1 | -4 | . | . | .
COc1ccc(CN2CCOCCOCCOCC2)cc1 | -2 | -3 | -7 | -4
COc1ccc(C(=O)NC(=S)Nc2ccc(S(=O)(=O)Nc3cc(OC)nc(OC)n3)cc2)cc1 | 5 | 17 | -5 | 8
Cc1ccc(N=Cc2c(C)[nH]n(-c3nc4ccccc4[nH]3)c2=O)cc1 | 4 | 11 | 103* | 1
Cc1ccc(N2C(=O)c3ccccc3C2O)nc1 (stereo unspecified) | . | -10 | 70* | -1
Cc1cccc(NC(=O)C(=O)NNC(=O)c2ccc(C(C)(C)C)cc2)c1 | 1 | 52* | -2 | 1
Cc1cc(NS(=O)(=O)c2ccc(NC(=O)c3ccc([N+](=O)[O-])cc3)cc2)nc(C)n1 | -40 | . | . | .
COc1cc(/C=N/NC(=O)CCC(=O)Nc2ccc(C)cc2)ccc1O | 7 | 52* | -5 | 0
COc1ccc2c(c1)[nH]c1c(N3CCSCC3)ncnc12 | 8 | 1 | 15 | -2
CC(/C=C1\SC(=S)N(NC(=O)c2ccc(C)cc2)C1=O)=C\c1ccccc1 | . | 20 | -4 | 0
COc1ccc(NC(=S)N(CCC(C)C)C2CCN(C(C)C)CC2)cc1 | -2 | -3 | -6 | 1
COc1ccc(CN2CCOCC2)cc1 | -4 | 52* | 0 | 4
Cc1ccc2nc(-c3ccncc3)cc(C(=O)Nc3ccc(F)cc3C)c2c1 | -15 | 19 | 0 | 3
CSc1ncnc2c1ncn2CCCN1CCN(C(=O)C2CC2)CC1 | -5 | . | . | .
CC(C)(C)c1ccc2c(c1)OC(C(=O)N/N=C/c1ccc([N+](=O)[O-])o1)CO2 (stereo unspecified) | -8 | 57* | -9 | 2
CCC1CCCCN1CCCNC(=O)c1ccc(N2CCCC2=O)cc1 (stereo unspecified) | -3 | 56* | 3 | 3
O=C(c1ccco1)N(Cc1ccc([N+](=O)[O-])cc1)c1ccc(Br)cc1 | 4 | 26 | 3 | 13*
CC(=O)c1sc(NC(=O)C2COc3ccccc3O2)nc1C (stereo unspecified) | 41* | 25 | 6 | -6
Cc1ccc(S(=O)(=O)NCc2ccncc2)cc1 | 10 | 23 | 6 | -3
